Here are results for 40 molecules from PubChem BioAssay (Tox21).

Results filed as inconclusive are left out. A call without a number means that no potency is given here. The source made the active and inactive calls. Calls follow the shape of the dose curve; as a rule, active = well fitted cell-killing curve with a large enough effect in the repeat runs (not every such curve was filed as active); inconclusive = weak or mixed curves, or effect the other way; inactive = no such curve, though single readings can be large or run the other way.
Potency is read from the fitted curve at half-maximal effect.

The assay is described as follows: qHTS assay to identify small molecule antagonists of the farnesoid-X-receptor (FXR) signaling pathway - cell viability counter screen (AID 743221). Also: nearly all actives have a fitted effect of over 50% in size. As to conditions: FXR-bla HEK293T viability, CellTiter-Glo luminescence, 16 h; series mostly up to 62.6 µM. The source says: National Center for Advancing Translational Sciences [NCATS]
NIH Chemical Genomics Center [NCGC]
U.S. Environmental Protection Agency [EPA]
National Institutes of Environmental Health Sciences [NIEHS]
National Toxicology Program [NTP]
U.S. Food and Drug Administration [FDA]
The farnesoid-X-receptor (FXR), a nuclear hormone receptor, is highly expressed in liver, intestine, kidney and adrenal cortex. Natural ligands of FXR are the bile acids (Cholic acid, Chenodeoxy cholic acid etc). FXR is an important regulator of diverse metabolic pathways, including the bile acid homeostasis, lipid and glucose metabolisms. FXR regulates the expression of target genes by binding either as a monomer or as a heterodimer with the retinoid X receptor (RXR). Numerous studies have reported that FXR exerts protective function during cholestasis, diabetes, liver regeneration, and cancer. To identify compounds that inhibit FXR signaling, GeneBLAzer FXR-UAS-bla HEK 293T cell line (Invitrogen, Carlsbad, CA) containing a beta-lactamase reporter gene under the control of a UAS response element was used to screen the Tox21 10K compound library. The cytotoxicity of the Tox21 compound library against the FXR-bla cell line was tested in parallel by measuring the cell viability using CellTiter-Glo assay in the same wells.
Tox21 Assay Protocol Summary:
FXR-bla cells were dispensed at 5000 cells/5uL/well in 1536-well black wall/clear bottom plates using a Multidrop Combi (Thermo Fisher Scientific, Waltham, MA) dispenser. After the assay plates were incubated at 37 C and 5% CO2 for 5 h, 23 nL of compounds dissolved in DMSO, positive controls or DMSO only was transferred to the assay plate by a Pintool station (Kalypsys, San Diego, CA), followed by addition of 1 uL Chenodeoxycholic acid (50 uM, final concentration in the wells). The assay plates were incubated at 37C for 16 h. After 1 uL of LiveBLAzerTM B/G FRET substrate was added using a Bioraptr Flying Reagent Dispenser (FRD) workstation (Beckman Coulter, Indianapolis, IN), the plates were incubated at room temperature for 2 h, and fluorescence intensity was measured by an Envision plate reader (PerkinElmer, Shelton, CT). For cell viability readout that measures cytotoxicity, 4uL/well of CellTiter-Glo reagent was added into the assay plates using a Bioraptr FRD. After 30 min incubation at room temperature, the luminescence intensity in the plates was measured using a ViewLux plate reader (PerkinElmer).
On the technique in general: Quantitative high-throughput screening tests each substance at several concentrations.
In the case of `CC[C@]1(O)CC[C@H]2[C@@H]3CCC4=CCCC[C@@H]4[C@H]3CC[C@@]21C`, the Potency entry is “inactive”. Regarding `N#Cc1sc2c(=O)c3ccccc3c(=O)c=2sc1C#N`, the Potency was 34.7 µM (active). The same measure for `Clc1ccc(C(Cl)(Cl)Cl)cc1Cl`: “inactive”; for `CCC1COC(Cn2cncn2)(c2ccc(Cl)cc2Cl)O1` (stereo not given): “inactive”.

As for `NC1CCC(CC2CCC(N)CC2)CC1` (stereo not given), the Potency entry is “inactive”. The same measure for `CCNc1nc(NC(C)C(C)C)nc(SC)n1` (stereo not given): “inactive”; for `CN(C)CCc1c[nH]c2ccccc12`: “inactive”. `CNN`: the Potency entry is “inactive”. As for `Oc1cc(Cl)c(Cl)c(Cl)c1Cl`, the Potency entry was “inactive”. As to `COC(=O)C(C)N(C(=O)c1ccco1)c1c(C)cccc1C` (stereo not given), the Potency result was “inactive”. The same measure for `[C-]1=CC=CC1.[Cl][Zr+2][Cl].c1cc[cH-]c1`: “inactive”. On to `ClC1=C(Cl)[C@]2(Cl)[C@H]3[C@H]([C@@H]4C=C[C@H]3C4)[C@@]1(Cl)C2(Cl)Cl`, for which the Potency entry was “inactive”. The same measure for `CO/N=C(/C1=NOCCO1)c1ccccc1Oc1ncnc(Oc2ccccc2Cl)c1F`: “inactive”. The same measure for `CCC[CH2][Sn]([CH2]CCC)([CH2]CCC)[O][Sn]([CH2]CCC)([CH2]CCC)[CH2]CCC`: 1.2 µM (active); for `O=S(=O)(O)F`: “inactive”; for `O=P(Cl)(Cl)Cl`: “inactive”.

On to `CNC(=O)CSP(=O)(OC)OC`, for which the Potency entry was “inactive”. For `CNC(=O)O/N=C(\C)C(C)S(C)(=O)=O` (stereo not given) the value was “inactive”; for `Nc1nc(N)c(N)c(N)n1`, “inactive”; for `c1ccc2c(c1)cc1ccc3cccc4ccc2c1c34`, “inactive”.

Regarding `C[N+]1(C)[C@@H]2CC[C@H]1CC(OC(=O)C(CO)c1ccccc1)C2` (stereo not given in full), the Potency entry was “inactive”. As to `CCC(OC(C)=O)C(CC(C)NC)(c1ccccc1)c1ccccc1` (stereo not given), the Potency is 69.2 µM (active). For `CC(C)Br` the value was “inactive”.

With `c1csc(-c2ccc(-c3cccs3)s2)c1`, the Potency entry was “inactive”. In the case of `CC(C)N(C(=O)SC/C(Cl)=C/Cl)C(C)C`, the Potency entry is “inactive”. For `CNC(=O)/C=C(\C)OP(=O)(OC)OC` the value was “inactive”.

`CC(Cl)CCl` (stereo not given): the Potency result is “inactive”. For `O=C(O)CCCCCCNC1c2ccccc2CCc2ccccc21` the value was “inactive”; for `CC1(C)[C@H](/C=C2\CCSC2=O)[C@@H]1C(=O)OCc1coc(Cc2ccccc2)c1`, “inactive”; for `CC(=O)[O-].CC(=O)[O-].CC(=O)[O-].[Cr+3]`, “inactive”. The same measure for `C[C@]12Cc3cn[nH]c3C[C@@H]1CC[C@@H]1[C@@H]2CC[C@@]2(C)[C@H]1CC[C@]2(C)O`: 33.5 µM (active); for `COc1c2c(cc3c1OCO3)CCN(C)C2`: “inactive”. In the case of `Nc1ccc(Cl)cc1C(=O)c1ccccc1F`, the Potency result is “inactive”. The same measure for `O=[N+]([O-])c1ccc(CCl)cc1`: “inactive”. As for `O.O.O.O=C([O-])[C@H]([O-])[C@@H]([O-])C(=O)[O-].O=C([O-])[C@H]([O-])[C@@H]([O-])C(=O)[O-].[K+].[K+].[Sb+3].[Sb+3]`, the Potency result is “inactive”. For `CC(Cc1ccc2c(c1)OCO2)NO` (stereo not given), the Potency result was “inactive”. The same measure for `CCOP(=O)(Sc1ccccc1)Sc1ccccc1`: “inactive”; for `CC(Cc1ccc(O)cc1)NCC(O)c1cc(O)cc(O)c1` (stereo not given): “inactive”; for `ClC1=C(Cl)[C@]2(Cl)[C@@H]3[C@H]4C[C@H]([C@@H]5O[C@H]45)[C@@H]3[C@@]1(Cl)C2(Cl)Cl`: “inactive”. Turning to `CC(C)=CC1C(C(=O)OC(C#N)c2cccc(Oc3ccccc3)c2)C1(C)C` (stereo not given), the Potency result is “inactive”.
